FBW7 act = FBW7 E3 ligase activators, primary screen, biochemical, AlphaScreen, human; F-box/WD repeat-containing protein 7 (Homo sapiens), Q969H0; AlphaScreen FBW7–phospho-cyclin E peptide binding, activator screen; normalized activity (activation), % at 26.1 µM; 650,000 tested, 0.13% active; in the data active = normalized activity above about 1.9%;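 also: purified mutant Fbw7 with reduced substrate affinity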
Target sequence (Q969H0 whole entry, looked up): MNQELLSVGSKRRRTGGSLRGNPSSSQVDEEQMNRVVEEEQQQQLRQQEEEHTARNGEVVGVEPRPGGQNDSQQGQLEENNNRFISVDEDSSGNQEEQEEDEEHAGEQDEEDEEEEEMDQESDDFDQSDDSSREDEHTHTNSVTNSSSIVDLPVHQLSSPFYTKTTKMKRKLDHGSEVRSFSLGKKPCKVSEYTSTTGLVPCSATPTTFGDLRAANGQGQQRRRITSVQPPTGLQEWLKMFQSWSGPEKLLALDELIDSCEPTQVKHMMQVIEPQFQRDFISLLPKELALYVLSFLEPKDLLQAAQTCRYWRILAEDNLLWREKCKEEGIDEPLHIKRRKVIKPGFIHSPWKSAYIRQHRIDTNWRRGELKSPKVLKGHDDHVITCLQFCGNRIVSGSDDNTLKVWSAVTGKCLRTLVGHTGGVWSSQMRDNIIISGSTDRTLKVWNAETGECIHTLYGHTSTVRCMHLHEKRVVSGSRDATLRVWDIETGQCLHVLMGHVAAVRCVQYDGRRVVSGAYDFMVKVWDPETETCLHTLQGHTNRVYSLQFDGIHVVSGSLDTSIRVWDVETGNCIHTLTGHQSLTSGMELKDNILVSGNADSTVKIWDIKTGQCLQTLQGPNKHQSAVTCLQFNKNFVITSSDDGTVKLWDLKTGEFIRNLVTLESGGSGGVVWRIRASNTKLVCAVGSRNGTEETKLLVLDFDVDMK
GPR151 ag = activators of human GPR151, primary screen, cell-based, PathHunter beta-arrestin, luminescence. G-protein coupled receptor 151 (Homo sapiens), Q8TDV0. PathHunter beta-arrestin GPR151 cells. activation, % at 11.2 µM. 650,000 tested, 1% active. AID 1508602, 2020; in the data active = activation above about 4.9%;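 also: 0% = median of compound wells and 100% = cells with positive control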
MITF primary = MITF inhibitors, primary screen, biochemical, AlphaScreen, human; Microphthalmia-associated transcription factor (Homo sapiens), O75030; AlphaScreen MITF homodimerization, bead proximity signal; inhibition, % at 2.6 µM; 650,000 tested, 0.91% active; AID 1259374, 2018; in the data active = inhibition above about 50%;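 also: 0% = vehicle wells with protein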
TEAD-YAP block = TEAD-YAP interaction inhibition, primary screen, TEAD-YAP interaction inhibitor project, luminescence, HEK-TIYL cells; TEAD-Gal4/YAP UAS-luciferase luminescence; 640,000 tested, 1.4% active; AID 1259422, 2018; inhibition, % at 9.12 µM; in the data active = inhibition above about 32%;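 also: 0% = median of test compound wells and 100% = reference inhibitor wells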
GPR151 conf act = GPR151 activators, triplicate retest, confirmation, cell-based, PathHunter beta-arrestin, luminescence. shares compounds with GPR151 ag. GPR151 PathHunter beta-arrestin cells, 90 min; % of EA-reagent control over plate median. activation, % at 11.2 µM. 6,700 tested, under 10 active;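 active = mean percent activation across replicates above the confirmation screen cutoff of 4.91%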
GPR119 ag = GPR119 activators in beta-arrestin cells, counter-screen for GPR151 activator project, cell-based, PathHunter beta-arrestin, luminescence, triplicate. shares compounds with GPR151 ag. 90 min; 0 = compound-well median, 100 = enzyme-acceptor control. activation, % at 11.2 µM. 6,700 tested, 0.3% active;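 active = mean percent activation in the counterscreen above 29.09%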;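 also: counterscreen on off-target GPR119 to flag nonselective hits from the GPR151 activator screen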
* hit, by the source's call; . = not tested or not shown; ! = not confirmed by another sample. Rows were chosen to be rich in hits. Some 3.4% of all compounds tested hit in one or more screens of this group.

SMILES	FBW7 act	GPR151 ag	MITF primary	TEAD-YAP block	GPR151 conf act	GPR119 ag
COC(=O)C1CC(=O)N(Cc2ccc3ccccc3c2)C12CCN(CCC(C)C)CC2 (configuration not stated)	-0.1	-0.2	-5.1	-3.1	.	.
CC1c2cccn2CCN1S(=O)(=O)c1ccccc1Cl (configuration not stated)	0.1	5.9*	9.8	6.5	0.4	4.3
O=[N+]([O-])c1cc(S(=O)(=O)N2CCOCC2)ccc1Sc1nc2ccccc2s1	-0.3	2.3	12.2	-0.1	.	.
CC(Nc1ccc(C(F)(F)F)cc1[N+](=O)[O-])C(=O)O (configuration not stated)	0.0	-0.7	-1.6	12.1	.	.
COc1cccc(OC)c1-c1[nH]nc2nc(-c3ccc(=O)[nH]c3)ccc12	-0.2	6.7*	1.2	7.4	-1.3	-4.2
CC(C)C1=NN(C(=O)OC(C)(C)C)C(O)(C(F)(F)F)C1 (configuration not stated)	0.1	-0.9	17.2	-0.6	.	.
CC(=O)C(Sc1nc(NC(C)C)nc(N(C)C)n1)C(C)=O	0.9	5.3*	15.9	-12.2	-0.2	4.9
CC(C)n1c(-c2ccc(Cl)cc2)n[nH]c1=S	-0.2	0.3	-4.6	-8.3	.	.
COC(=O)Cc1c(C)c2ccc(OC(=O)c3ccco3)cc2oc1=O	0.0	9.0*	7.5	-7.2	0.5	-3.1
O=c1c2cccnc2n(Cc2ccc(F)cc2)c(=O)n1Cc1ccc2c(c1)OCO2	-0.2	-0.4	0.7	-8.4	.	.
O=C(NCc1nnc(SCc2ccccc2Cl)o1)c1ccccc1	0.1	-0.7	-6.5	-6.2	.	.
COC(=O)c1cccc(NC(=O)CSc2nc3ccccc3[nH]2)c1	-0.2	-0.4	-12.7	-3.4	.	.
Cc1ccc(-c2nc(-c3ccccc3)c(-c3ccc(C(=O)c4ccccc4)cc3)[nH]2)cc1	0.0	9.6*	-6.2	-6.4	1.1	19.5
C/C(=N\Nc1cc(N2CCOCC2)nc(C)n1)c1cccc([N+](=O)[O-])c1	-0.3	5.2*	9.3	-9.1	0.7	4.1
O=C(/C=C/c1ccccc1)Nc1ccc(S(=O)(=O)N2CCCCC2)cc1	-0.1	-0.1	-8.3	6.3	.	.
CSc1nsc(SC)c1C(=O)N1CCN(S(=O)(=O)c2ccc(C)cc2)C1C (configuration not stated)	-0.3	5.0*	3.1	2.9	1.4	9.8
O=C(NN=C1CCCC1)C(O)(c1ccccc1)c1ccccc1	-0.1	-0.5	-6.3	-9.7	.	.
COc1ccccc1Nc1ncnc2c1c(-c1ccccc1)cn2-c1ccccc1	-0.1	6.8*	6.0	8.3	0.7	10.9
CCOC(=O)C1=C(C)NC2=C(C(=O)C(C(=O)OC)C(C)C2)C1c1ccccc1OC(C)C (configuration not stated)	0.2	5.2*!	-4.2	-8.7	1.0	4.8
CC(=O)N1CCN(Cc2ccccc2)CC1C(=O)NCc1ccccc1 (configuration not stated)	0.1	5.5*	4.9	-2.4	1.0	-6.6
COC(=O)CCC(=O)Nc1ccc(OC)c(Cl)c1	0.0	6.0*	-2.1	6.2	-0.3	11.7
c1cnc(N2CCN(Cc3c[nH]c4ccccc34)CC2)nc1	0.0	-0.1	10.0	3.5	.	.
Cc1nc2ncnn2c(C)c1CCC(=O)N(C)c1ccccc1	0.1	1.5	5.6	6.2	.	.
CCOC(=O)c1ccc(NC(=S)NNC(=O)Cc2cccn2C)cc1	0.0	10.0*	9.6	2.7	0.9	6.8
Cc1ccc(C(=O)c2oc3ccc(NC(=O)c4ccco4)cc3c2C)cc1	0.0	7.8*	9.4	14.8	0.2	-5.1
COc1ccc(NC(=S)NCC(O)c2ccccc2)c(OC)c1 (configuration not stated)	0.2	-0.3	2.8	11.9	.	.
O=C(NCCCN1CCCC1)c1cc2c(s1)-c1ccccc1SC2	-0.2	6.0*	12.0	-5.2	-0.8	-17.1

Screening results: PubChem BioAssay, The Scripps Research Institute Molecular Screening Center
